The campaign covered roughly 360,000 compounds. About 460 (0.13%) were called active. Many of the other results were omitted from the sample, so actives are more common in it than they were. A number with no mark means an inactive call.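 The calls were made as follows: active = inhibition above the mean inhibition of all tested compounds plus 3 SD (cut at about 73% in these data); inactive = the rest.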

The target in the test is Nuclear receptor subfamily 5 group A member 2 (Homo sapiens) (UniProt O00482). The experiment in a line: reduction of NR5A2-driven StAR reporter activity – cell-based, luminescence, HEK293T, StAR-luciferase reporter, primary screen (AID 602396).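 Also: 0% = DMSO wells and 100% = reporter-only cells lacking LRH-1.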 To be noted: LRH-1 transfected, 24 h, at 3.6 µM, active compounds read high.
Chain of Nuclear receptor subfamily 5 group A member 2 (Homo sapiens) (O00482 whole entry, looked up): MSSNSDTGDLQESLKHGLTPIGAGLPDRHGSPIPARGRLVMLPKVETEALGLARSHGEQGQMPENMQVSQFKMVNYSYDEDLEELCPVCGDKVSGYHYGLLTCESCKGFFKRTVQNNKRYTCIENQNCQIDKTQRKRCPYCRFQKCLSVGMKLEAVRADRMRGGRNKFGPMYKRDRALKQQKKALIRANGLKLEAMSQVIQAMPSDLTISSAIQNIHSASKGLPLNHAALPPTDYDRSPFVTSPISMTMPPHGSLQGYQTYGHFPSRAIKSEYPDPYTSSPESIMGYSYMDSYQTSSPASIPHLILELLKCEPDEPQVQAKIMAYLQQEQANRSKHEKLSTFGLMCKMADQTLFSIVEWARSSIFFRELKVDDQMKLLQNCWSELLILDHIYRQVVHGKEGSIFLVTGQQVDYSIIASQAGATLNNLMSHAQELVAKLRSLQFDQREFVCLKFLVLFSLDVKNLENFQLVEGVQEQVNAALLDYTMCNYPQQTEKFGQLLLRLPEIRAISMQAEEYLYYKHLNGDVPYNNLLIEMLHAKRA
As to `CC(=O)OC1C2(CC3N4C(=O)C5(CO)SSC4(CC31O)C(=O)N5C)OC(C)C(C)(C)C2=O` (stereo not given), the inhibition was 97.6% (active).
The result for `COC(=O)C1=C(c2ccccc2)C[C@@H]2CC[C@H]1N2C(=O)N1CCCCC1` reads 8.33%; that for `NCCc1ccc(S(=O)(=O)F)cc1`, 12.1%; that for `CC1=CC(=Cc2sc3ccccc3[n+]2C)C=C(C)O1`, 80.7% (active).
Take `O=[N+]([O-])c1ccc(C2C3C(c4ccccc4)=NC4(CCCCC4)N32)cc1` (stereo not given): the inhibition was 22.7%.
On to `COC(=O)C1=C(c2ccc(F)cc2F)C[C@@H]2CC[C@H]1N2C(=O)NC1CC1`, for which the inhibition was 20.8%.
The result for `CCN(N=Nc1nonc1OC)c1nonc1OC` reads 3.32%; that for `CC(=O)N1CN2CN(C(C)=O)CC(C(=O)c3ccc(Br)cc3)(C2)C1`, -11.4%; that for `CCOc1ccc(-c2cc(C)[n+](CCN(CC)CC)c(-c3ccc(OCC)cc3)c2)cc1`, 86.7% (active).
The result for `CN(C)c1ccc(/C=C2\CC3C4CC=C5CC(O)CCC5(C)C4CCC3(C)C2=O)cc1` (stereo not given) reads 10.7%.
The result for `CN(C)CC1CCCCC1=O` (stereo not given) reads 15.8%; that for `O=C1C2(Cl)C3(Cl)C4(Cl)C(Cl)(Cl)C5(Cl)C3(Cl)C1(Cl)C5(Cl)C24Cl` (stereo not given), 0.27%; that for `Cc1cc(OCc2cc(C(=O)O)oc2C)c2c3c(c(=O)oc2c1)CCCC3`, 15.5%.
Regarding `CN(C)C(=O)NC(O)C(Cl)(Cl)Cl` (stereo not given), the inhibition is -10.3%.
For `CC1CCCN1CCC(C(N)=O)(c1ccccc1)c1ccccc1` (stereo not given) the value was -19.5%.
The result for `Clc1cccc(Cl)c1Cl` reads 2.81%; that for `Cc1ccc2c(c1)C1CN(C)CCC1N2C(=O)Cn1nnc(-c2ccccc2F)n1` (stereo not given), -20.9%.
The result for `COc1ccc(NC(=O)N2Cc3ccccc3-n3nncc3C2)cc1` reads -12.7%.
Turning to `Cc1ccc(-c2nc3ccccc3c(=O)n2-c2ccc(Br)cn2)cc1`, the inhibition is -1.48%.
As for `COc1ccc(C(=O)CC2C(=O)N(C)C(=O)N(C)C2=O)cc1`, the inhibition is -5.13%.
For `COC1C(O)C(C)OC(OC2CCC3(C=O)C(CCC4C3CCC3(C)C(C5=CC(=O)OC5)CCC43O)C2)C1O` (stereo not given) the value was 104% (active); for `CCOC(=O)CNC(=O)N1Cc2cc(N3CCCCC3)ccc2-n2nncc2C1`, 6.84%.
With `CCCCCCCCCCCCn1ccc(=N)cc1`, the inhibition was 84.1% (active).
`CCNc1nc2[nH]c(=O)c3c(c2s1)OC(N)=C(C#N)C3c1cccs1` (stereo not given): the inhibition is -2.41%.
The result for `CC(C)n1c(=O)c(C=Nc2ccc(Br)cc2)c(O)n(Cc2ccco2)c1=O` reads 5.59%.
For `CCC(C)n1c(O)c(/C=N/Nc2nc3c(c(=O)n(C)c(=O)n3C)n2C)c(=O)[nH]c1=S` (stereo not given), the inhibition was -7.02%.
For `COc1ccccc1N=C1SCCCN1C` the value was 11.8%; for `CN(C)C(=O)Oc1ccc(NC(=O)N2CCOCC2)cc1`, 10.7%; for `NCC(O)c1ccc(O)cc1` (stereo not given), -5.8%.
For `C[C@]12CC[C@H](O)C[C@H]1CC[C@@H]1C2CC[C@]2(C)[C@@H](C3=CC(=O)OC3)[C@@H](O)C[C@]12O` (stereo not given in full) the value was 88.6% (active); for `COc1ccc(-c2nn(CCC#N)cc2C(=O)Nc2ccc(C(C)=O)cc2)cc1`, 17.1%.
Take `CCOP(=S)(OCC)SCOC(=O)NCC(=O)OC`: the inhibition is -13.1%.
The result for `CCOC(=O)C(O)(c1ccc(NC(=O)c2ccco2)c(OC)c1)C(F)(F)F` (stereo not given) reads 15%.
The result for `CCC(C)(O)C(=O)OC1C(=O)OC2CC3C(C)=CC(=O)C(O)C3(C)C3C4(O)OCC23C1C(C)C4O` (stereo not given) reads 98.4% (active).
For the molecule `COCCNC(=O)CN1C2CCC1CC(O)(c1cccnc1)C2` (stereo not given), the inhibition was 17.3%.

Values taken from PubChem BioAssay AID602396 (The Scripps Research Institute Molecular Screening Center, 2012).
